Data from PubChem BioAssay (Tox21).
“And” between values parts separate entries of the source, which are not always exact repeats. Equal values may be shown once. Results filed as inconclusive are left out. The source made the active and inactive calls. Unless noted, calls come from the whole dose curve; as a rule, active = well fitted curve in the direction sought with a large enough effect in the repeat runs; inconclusive = weak or mixed curves; inactive = no such curve, though single readings can be large; an effect the other way counts as inactive or inconclusive.

Key:
[1] = qHTS assay for small molecules that induce genotoxicity in human embryonic kidney cells expressing luciferase-tagged ATAD5 (AID 651632); conditions: HEK293T ATAD5-luciferase induction, 16 h; series mostly up to 83.3 µM; note: nearly all actives have a fitted effect of over 15% in size
Procedure, shortened: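 Increased luciferase signal from ATAD5-tagged reporter cells indicates DNA-damage-driven ATAD5 induction. HEK293T cells are treated for 16 hr at 37C before detection with Amplite.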

[2] = qHTS assay for small molecule agonists of the p53 signaling pathway - cell viability (AID 651633; calls by dose curve; note: nearly all actives have a fitted effect of over 30% in size; note: potency is the fitted concentration of half-maximal effect); conditions: p53RE-bla HCT-116 viability, ATP luminescence, 16 h; series mostly up to 83.3 µM
Procedure, shortened: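 p53RE-bla cells were treated with compound for 16 hours at 37 C. Cytotoxicity was then measured as CellTiter-Glo luminescence after 30 min at room temperature.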

[3] = qHTS assay for small molecule disruptors of the mitochondrial membrane potential - cell viability (AID 720634; calls by dose curve; note: nearly all actives have a fitted effect of over 20% in size; note: potency is the fitted concentration of half-maximal effect); conditions: HepG2 viability, ATP luminescence (CellTiter-Glo), 1 h; series mostly up to 83.2 µM
Procedure, shortened: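 After overnight attachment at 37 C, HepG2 cells received compound or DMSO vehicle for 1 hr. Viability is then taken from ATP-driven luminescence following a 30 min room-temperature CellTiter-Glo step.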

[4] = qHTS assay to test for compound auto fluorescence at 590 nm (red) in HepG2 cells (AID 720674); conditions: HepG2 autofluorescence, red 540/590 nm, 1 h; series mostly up to 91.3 µM
Procedure, shortened: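 HepG2 cells, 2,000 per well in MEM with 10% FBS, attached overnight at 37 C, then got 23 nL compound or DMSO. After 1 hr at 37 C, 5% CO2, red fluorescence was read at 540/590 nm against Rose Bengal sodium as reference.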

[5] = qHTS assay to test for compound auto fluorescence at 535 nm (green) in HepG2 cells (AID 720675); conditions: green autofluorescence 485/535 nm, 1 h; series mostly up to 91.3 µM
[6] = qHTS assay to test for compound auto fluorescence at 460 nm (blue) in HEK293 cells (AID 720678); conditions: blue autofluorescence 405/460 nm; series mostly up to 91.3 µM
Procedure, shortened: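 Auto fluorescence in the blue band was quantified as triamterene equivalency. HEK293 cells were seeded at 2,000/well, dosed after a 4-5 hr attachment, and kept overnight at 37C before the 405/460 nm reading.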

[7] = qHTS assay to test for compound auto fluorescence at 590 nm (red) in HEK293 cells (AID 720679); conditions: red autofluorescence 540/590 nm; series mostly up to 91.3 µM
Procedure, shortened: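 Autofluorescence equivalency to Rose Bengal sodium, 540/590nm, in HEK293 cells exposed overnight to 23 nL compound per well.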

[8] = qHTS assay for small molecules that induce genotoxicity in human embryonic kidney cells expressing luciferase-tagged ATAD5 - cell viability (AID 651634; calls by dose curve; note: nearly all actives have a fitted effect of over 25% in size; note: potency is the fitted concentration of half-maximal effect); conditions: HEK293T ATAD5-luc cells viability, CellTiter-Fluor, 15.5 h; series mostly up to 83.3 µM
Procedure, shortened: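 Cytotoxicity counterscreen in HEK293T cells bearing an ATAD5-luciferase reporter: live-cell protease activity measured by CellTiter-Fluor fluorescence after 15.5 hr compound exposure.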

[9] = qHTS assay for small molecule disruptors of the mitochondrial membrane potential (AID 720635); conditions: HepG2 mitochondrial membrane potential, Mito-MPS dye ratio; series mostly up to 83.2 µM; note: potency is the fitted concentration of half-maximal effect
Procedure, shortened: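 HepG2 cells exposed to compound 1 hr at 37C, then Mito-MPS dye 30 min. Ratio read of aggregate (540/590 nm) versus monomer (490/535 nm) fluorescence.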
% is set by controls: 0 for no effect and ±100 for the full control effect.

CCOP(=O)(OCC)Oc1ccc([N+](=O)[O-])cc1
inactive: Potency [1] | Potency [2] | Potency [3] | outcome [4] | outcome [5] | outcome [6] | outcome [7]

COc1nn(C(=O)NS(=O)(=O)c2ccccc2OC(F)(F)F)c(=O)n1C
inactive: Potency [1] | Potency [2] | Potency [3] | outcome [4] | outcome [5] | outcome [6] | outcome [7]

O=S1OC[C@@H]2[C@H](CO1)[C@]1(Cl)C(Cl)=C(Cl)[C@@]2(Cl)C1(Cl)Cl (some centres undefined)
inactive: Potency [1] | Potency [8] | outcome [4] | outcome [5] | outcome [7]
active: Potency [2] 61.1 µM

CC(O)(CS(=O)(=O)c1ccc(F)cc1)C(=O)Nc1ccc(C#N)c(C(F)(F)F)c1 (centres undefined)
inactive: Potency [1] | Potency [2] | Potency [8] | outcome [4] | outcome [5] | outcome [6] | outcome [7]

CN(N=O)c1ccc([N+](=O)[O-])cc1
inactive: Potency [1] | Potency [2] | Potency [3] | Potency [9] | outcome [4] | outcome [6]

O=C(Nc1ccccc1)Nc1ccnc(Cl)c1
active: Potency [9] 0.386 µM
inactive: Potency [1] | Potency [2] | Potency [3] | outcome [4] | outcome [5] | outcome [7]

CCOP(=O)(OCC)SCCSCC
inactive: Potency [1] | Potency [2] | Potency [8] | Potency [3] | outcome [4] | outcome [6] | outcome [7]

C=CC[C@]1(O)CC[C@H]2[C@@H]3CCC4=CC(=O)CCC4=C3C=C[C@@]21C
inactive: Potency [1] | Potency [2] | Potency [3] | Potency [9] | outcome [4] | outcome [5] | outcome [6]

CCOP(=S)(OCC)Oc1cc(Cl)c(Br)cc1Cl
inactive: Potency [1] | Potency [2] | Potency [8] | outcome [4] | outcome [5] | outcome [6] | outcome [7]

C=CC(=O)OCCCCO
inactive: Potency [1] | Potency [2] | Potency [3] | Potency [9] | outcome [4] | outcome [5] | outcome [6] | outcome [7]

O=C(NC(=O)c1c(F)cccc1F)Nc1cc(Cl)c(Oc2ncc(C(F)(F)F)cc2Cl)c(Cl)c1
active: Potency [2] 7.37 µM
inactive: Potency [1] | Potency [8] | outcome [4] | outcome [5] | outcome [7]

CN1C(=O)C(O)N=C(c2ccccc2)c2cc(Cl)ccc21 (centres undefined)
inactive: Potency [1] | Potency [2] | Potency [3] | outcome [4] | outcome [5] | outcome [6] | outcome [7]

Cc1cc(=O)[nH]o1
inactive: Potency [1] | Potency [2] | Potency [3] | Potency [9] | outcome [4] | outcome [5] | outcome [6] | outcome [7]

CCOP(=O)(OCC)O/C(=C/Cl)c1ccc(Cl)cc1Cl
inactive: Potency [1] | Potency [2] | Potency [8] | Potency [3] | outcome [4] | outcome [6] | outcome [7]

Cn1sc(Cl)cc1=O
inactive: Potency [1] | Potency [2] | Potency [3] | Potency [9] | outcome [4] | outcome [7]

CC1CC(CC2CCC(N)C(C)C2)CCC1N (centres undefined)
inactive: Potency [1] | Potency [2] | Potency [3] | Potency [9] | outcome [4] | outcome [5] | outcome [6] | outcome [7]

CS/C(C)=N/OC(=O)N(C)SN(C)C(=O)O/N=C(\C)SC
inactive: Potency [1] | Potency [2] | Potency [3] | Potency [9] | outcome [4] | outcome [5] | outcome [6] | outcome [7]

O=C(Nc1ccccc1)Nc1cnns1
inactive: Potency [1] | Potency [8] | Potency [3] | outcome [4] | outcome [5] | outcome [6] | outcome [7]

CCC(C)(NC(=O)c1cc(Cl)c(C)c(Cl)c1)C(=O)CCl (centres undefined)
inactive: Potency [1] | outcome [4] | outcome [5] | outcome [6] | outcome [7]
active: Potency [2] 61.5 µM

CC(C)=CCOc1c2occc2cc2ccc(=O)oc12
inactive: Potency [1] | Potency [8] | Potency [3] | Potency [9] | outcome [4] | outcome [6] | outcome [7]

CCOC(=O)COc1cc(-c2nn(C)c(OC(F)F)c2Cl)c(F)cc1Cl
inactive: Potency [1] | Potency [2] | Potency [3] | outcome [4] | outcome [7]

O=C1NCN(c2ccccc2)C12CCN(CCCOc1ccc(F)cc1)CC2
inactive: Potency [1] | Potency [8] | Potency [3] | outcome [4] | outcome [6] | outcome [7]
active: Potency [9] 3.35 µM

O=[N+]([O-])c1cc(C(F)(F)F)cc([N+](=O)[O-])c1Cl
inactive: Potency [1] | Potency [2] | outcome [4] | outcome [5] | outcome [7]

Clc1ccc(C(OCCN2CCCCC2)c2ccccc2)cc1 (centres undefined)
inactive: Potency [1] | Potency [2] | Potency [3] | fluorescence, relative to Rose Bengal [4] -0.716% [at 18.6 µM] | fluorescence, % of fluorescein control [5] -0.0264% [at 18.6 µM] | fluorescence, % of triamterene [6] 0.0368% [at 18.6 µM] | fluorescence, % of fluorescent control [7] 0.965% [at 18.6 µM]

O=C(CBr)OCc1ccccc1
inactive: Potency [1] | Potency [8] | Potency [3] | outcome [4] | outcome [5] | outcome [6]

COP(=S)(OC)Oc1ccc([N+](=O)[O-])cc1Cl
inactive: Potency [1] | Potency [2] | outcome [4] | outcome [5] | outcome [6]

Clc1cccc(SC2CCNCC2)n1
inactive: Potency [1] | Potency [8] | Potency [3] | outcome [4] | outcome [5] | outcome [6] | outcome [7]

O=C1c2ccccc2C(=O)C1C(=O)C(c1ccccc1)c1ccccc1
inactive: Potency [1] | Potency [8] | Potency [3] | outcome [4] | outcome [5] | outcome [6]

ClCCCCBr
inactive: Potency [1] | Potency [8] | Potency [3] | outcome [4] | outcome [5] | outcome [6]

C/C(=C\c1ccccc1)[N+](=O)[O-]
active: Potency [8] 24.3 µM | Potency [9] 30.6 µM
inactive: Potency [1] | Potency [3] | outcome [4] | outcome [5] | outcome [7]

C(=NC1CCCCC1)=NC1CCCCC1
inactive: Potency [1] | outcome [4] | outcome [6]
active: Potency [8] 30.8 µM and 43.3 µM | Potency [3] 5.48 µM | Potency [9] 138 nM and 217 nM

CN1C[C@H](CNC(=O)OCc2ccccc2)C[C@@H]2c3cccc4c3c(cn4C)C[C@H]21
inactive: Potency [1] | Potency [8] | Potency [3] | outcome [4] | outcome [5] | outcome [6] | outcome [7]

O=C(O)C(F)(F)C(F)(F)C(F)(F)C(F)(F)C(F)(F)C(F)(F)C(F)(F)C(F)(F)C(F)(F)F
inactive: Potency [1] | Potency [8] | Potency [3] | outcome [4] | outcome [5] | outcome [6] | outcome [7]

O=C(O)C1(c2ccc3c(c2)OC[C@H](Cc2ccc(-c4ccccc4)cc2)[C@H]3O)CCCC1
inactive: Potency [1] | Potency [8] | Potency [3] | outcome [4] | outcome [5] | outcome [7]

C=CC(=O)OCC(C)O (centres undefined)
inactive: Potency [1] | Potency [8] | Potency [3] | outcome [4] | outcome [5] | outcome [7]

C/C=C/C=O
inactive: Potency [1] | Potency [2] | outcome [4] | outcome [5] | outcome [6] | outcome [7]

O=C1CN=C(c2ccccc2)c2cc(Cl)ccc2N1CC1CC1
active: Potency [9] 51 µM
inactive: Potency [1] | Potency [8] | Potency [3] | outcome [4] | outcome [5] | outcome [7]

Clc1cccc2ccccc12
inactive: Potency [1] | Potency [8] | Potency [3] | Potency [9] | outcome [4] | outcome [6] | outcome [7]

O=Cc1ccc(Cl)cc1Cl
inactive: Potency [1] | Potency [2] | Potency [3] | outcome [4] | outcome [6]

COc1nn(CSP(=S)(OC)OC)c(=O)s1
inactive: Potency [1] | Potency [2] | Potency [3] | outcome [4] | outcome [5] | outcome [6] | outcome [7]

COP(=S)(Oc1cc(Cl)c(Br)cc1Cl)c1ccccc1 (centres undefined)
active: Potency [3] 48.6 µM
inactive: Potency [1] | Potency [8] | outcome [4] | outcome [5]
